# The full list was thinned out, with hits kept by preference.
# KDM5B inh – Primary screen for KDM5B Histone Demethylases FDH-coupled qHTS; Lysine-specific demethylase 5B (Homo sapiens), Q9UGL1; KDM5B demethylase, FDH-coupled NADH fluorescence (FDH is formaldehyde dehydrogenase); Potency, µM (titrated, usually from 57.7 µM), most hits filed as inhibitors; 220,000 compounds, 2.6% hits; AID 1347165, 2019; active = well fitted inhibition curve with a large enough effect; note: 0% is about no effect; nearly all actives have a fitted effect of over 70% in size
# Target sequence (Q9UGL1 whole entry, looked up): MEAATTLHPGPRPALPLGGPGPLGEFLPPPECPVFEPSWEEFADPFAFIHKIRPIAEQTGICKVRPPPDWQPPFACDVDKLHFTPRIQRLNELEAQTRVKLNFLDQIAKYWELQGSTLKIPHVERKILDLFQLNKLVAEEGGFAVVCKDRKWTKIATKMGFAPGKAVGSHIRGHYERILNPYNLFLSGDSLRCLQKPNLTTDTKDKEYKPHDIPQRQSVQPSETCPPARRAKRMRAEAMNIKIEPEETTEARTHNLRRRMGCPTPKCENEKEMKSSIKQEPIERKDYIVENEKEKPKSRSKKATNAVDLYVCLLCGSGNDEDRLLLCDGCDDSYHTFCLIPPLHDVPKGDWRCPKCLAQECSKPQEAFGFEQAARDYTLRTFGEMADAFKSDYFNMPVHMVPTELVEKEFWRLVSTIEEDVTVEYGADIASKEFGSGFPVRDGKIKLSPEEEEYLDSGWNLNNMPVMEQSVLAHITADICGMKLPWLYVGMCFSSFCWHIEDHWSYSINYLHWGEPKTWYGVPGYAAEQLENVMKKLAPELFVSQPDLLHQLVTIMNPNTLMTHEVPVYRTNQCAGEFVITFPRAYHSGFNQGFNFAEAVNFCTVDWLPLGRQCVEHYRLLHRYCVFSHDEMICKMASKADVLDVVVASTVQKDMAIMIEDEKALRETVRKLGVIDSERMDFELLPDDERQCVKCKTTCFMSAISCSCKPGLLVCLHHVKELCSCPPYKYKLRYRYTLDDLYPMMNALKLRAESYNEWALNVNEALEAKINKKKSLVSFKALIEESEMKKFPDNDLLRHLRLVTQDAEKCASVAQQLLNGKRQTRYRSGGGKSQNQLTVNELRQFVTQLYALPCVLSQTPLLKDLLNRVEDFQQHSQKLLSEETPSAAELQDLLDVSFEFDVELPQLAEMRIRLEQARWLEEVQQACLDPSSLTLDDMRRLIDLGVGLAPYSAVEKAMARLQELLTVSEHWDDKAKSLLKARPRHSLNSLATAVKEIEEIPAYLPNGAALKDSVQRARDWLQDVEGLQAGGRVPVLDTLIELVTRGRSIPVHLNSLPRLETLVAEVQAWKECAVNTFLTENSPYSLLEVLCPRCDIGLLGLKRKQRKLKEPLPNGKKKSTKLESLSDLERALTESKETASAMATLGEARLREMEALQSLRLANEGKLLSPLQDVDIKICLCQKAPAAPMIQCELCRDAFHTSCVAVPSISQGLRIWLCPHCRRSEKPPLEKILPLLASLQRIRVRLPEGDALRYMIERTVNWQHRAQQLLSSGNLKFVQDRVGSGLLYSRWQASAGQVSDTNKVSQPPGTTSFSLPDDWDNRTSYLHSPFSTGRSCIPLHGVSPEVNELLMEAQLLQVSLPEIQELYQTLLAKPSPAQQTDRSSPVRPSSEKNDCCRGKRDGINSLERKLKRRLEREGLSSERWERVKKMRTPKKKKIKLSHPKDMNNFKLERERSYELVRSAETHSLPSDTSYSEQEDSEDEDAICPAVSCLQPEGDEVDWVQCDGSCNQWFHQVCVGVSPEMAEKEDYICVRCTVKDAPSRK
#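 Coupled FDH/NAD⁺ fluorescence readout. KDM5BΔAP 200 nM final; compound titration, 10 min RT preincubation; substrate mix 12.5 µM H3K4me3, 25 µM 2-OG, 50 µM Fe(II), 100 µM ascorbate, 0.25 mM NAD⁺, 0.25 U/mL FDH; ΔRFU over 30 min.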
# Active calls of the source: *; i = inactive. Potency is the fitted concentration of half-maximal effect.
SMILES,KDM5B inh
CCc1nc2c(=O)n(CC(=O)N3CCC(Cc4ccccc4)CC3)nc(C)c2s1,i
COc1ccc(Cl)cc1N1CC(O)=C(c2nc3ccc(C)cc3[nH]2)C1=N,i
Fc1cc(F)cc(Cc2nc3nccc(-c4ccccc4)n3n2)c1,28µM*
O=C(NCc1csc(-c2ccccc2)n1)C1CCN(S(=O)(=O)c2ccc3c(c2)CCCC3)CC1,i
CCOC(=O)N1CCC(N2C(=O)c3ccc(C(=O)NCCOC)cc3C2=O)CC1,i
COc1ccc(C2=NOC(C(=O)N3CCN(c4ccc(F)cc4)CC3)C2)cc1OC (stereo not given),i
Cc1c(-c2cn(C)c(=O)n3cc(COc4ccccc4)nc23)cnn1C,i
Cc1cc(Cl)ccc1Oc1ccc(S(=O)(=O)N2CCCC2)cn1,i
COc1ccccc1C(=O)N1CCC2(CC1)CN(c1ncccn1)CC2CO (stereo not given),25µM*
O=C(NCCN1CCCC1)c1nnn2cc(-c3ccccc3)[nH]c(=O)c12,2.5µM*
COc1ccc(-c2cc(C(=O)NCC(C)C)c3c(C4CCCN4)nn(C)c3n2)cc1 (stereo not given),50µM*
Brc1cccc(CNCc2ccc(Cn3cncn3)cc2)c1,i
Cc1cccc(NC(=O)c2sc(-n3nc(C)c(Cl)c3C)nc2C)c1,i
CC(C)n1cc2cc(C(=O)NCc3cnccn3)sc2c1,16µM*
Cc1cc2oc(C(=O)N(Cc3ccccc3Cl)C3CCS(=O)(=O)C3)cc(=O)c2cc1Cl (stereo not given),i
COc1ccc(CN2CCNc3cc(Nc4ccccc4)ncc3C2)cc1O,28µM*
CC(C)(C)C(=O)COC(=O)c1cc(S(N)(=O)=O)ccc1Br,i
O=C(CN1C(=O)CNC1=O)NCc1cccnc1Oc1ccccc1F,i
O=C(NCc1nnc2ccc(-c3ccc(F)cc3)nn12)c1cc(Cl)ccc1F,25µM*
COCCCNC(=O)c1cnc2c(c1)N(C(=O)Cc1cn(C)c3ccccc13)CCC2,i
Cc1nnc(-c2cc(N3CCN(c4ccccn4)CC3)ccn2)n1C,i
CCCNc1c(NC(=O)Nc2ccc(F)cc2F)c(=O)oc2ccccc12,i
CCOc1ccc(Cn2c(Oc3ccc(F)cc3)nc3c2c(=O)n(C)c(=O)n3C)cc1OCC,i
O=C(NCc1ccccn1)c1ccc(Cn2ccn3nc4c(c3c2=O)CCCC4)cc1,i
COCCNC(=O)c1c(-c2ccc(F)cc2)noc1[C@H](C)O,i
SMILES,KDM5B inh
COCc1nc2nc(-c3ccccc3)c(-c3ccccc3O)cc2n1C,i
Cc1cc(Br)ccc1NC(=O)c1ccc(=O)n(CCOc2ccccc2)n1,i
Cn1cc(-c2cccc(C(F)(F)F)c2)c2nc(CNc3ccccc3)cn2c1=O,35µM*
Cc1ccccc1NC(=O)c1ccc2ccccc2n1,i
CCOC(=O)COc1ccc2c(C)c(-c3ccc(OC)c(OC)c3)c(=O)oc2c1,i
CCCn1c(C)cnc1CC1CCCN(C(=O)c2ccc(OC)cc2)C1 (stereo not given),i
Cc1[nH]c2ccc(C(=O)NCCN3CCN(C)CC3)cc2c1C,i
COCCNC(=O)[C@@H]1C[C@H](Oc2cccnc2)CN1C(=O)c1ccoc1,i
COc1cc(C#N)ccc1OCc1ccc(OC(F)F)c(OC)c1,i
COc1cccc(C2Cn3nnc(-c4nc(-c5ccc(Cl)cc5)no4)c3CO2)c1 (stereo not given),i
Cc1c(Cl)c(C(=O)N2CCn3nc(Cc4ccccc4)cc3C2)nn1C,i
Cn1nccc1C(=O)N1CCCC(c2nnnn2C)C1 (stereo not given),i
O=C(NC1CCC1)C1CCCN(C2CCN(C3Cc4ccccc4C3)CC2)C1 (stereo not given),i
Cc1noc(C)c1-c1cc2cc(CN(C)C)oc2c(-c2ccc([S+](C)(=O)[O-])cc2)n1,40µM*
Cc1ccccc1C(=O)N1CCC(N2CCCNC2=O)CC1,i
CCc1ccc(CNC(=O)c2cc(SC)ccc2C)s1,i
COc1ccc(Nc2nc3ccccc3nc2NS(=O)(=O)c2ccc(Cl)s2)c(OC)c1,i
CN(C)C[C@@H]1CN(C)C[C@H]1NC(=O)c1ccc(Br)cc1,i
CCn1cc(S(=O)(=O)NCC2CNCCOC2)cn1 (stereo not given),i
COc1cccc(CN2CCC3(CC2)CN(c2ncccn2)CC3CO)n1 (stereo not given),22µM*
Cc1ccc(CCNc2ncncc2-c2nc(-c3ccccc3)no2)cc1,32µM*
COc1ccc(OC)c(-c2nc(CN3CCCC(C(C)(C)O)C3)c(C)o2)c1 (stereo not given),20µM*
CC(C)OC(=O)C(CC(=O)O)N1CCCC1 (stereo not given),i
O=C1Nc2ccccc2CN(Cc2ccc(C(F)(F)F)cc2)C12CCNCC2,50µM*
COc1ccc(-c2ccc3ncc(Nc4cccc(N[S+](C)(=O)[O-])c4)n3n2)cc1OC,i
SMILES,KDM5B inh
CC(C)c1nccn1CCCNC(=O)c1ccc(-c2ccc(F)cc2)nc1,i
CCCCCCOc1ccccc1/C=C(\C#N)C(=O)c1ccccc1,i
CC1CCCCN1S(=O)(=O)NC1CCN(c2ncccn2)CC1 (stereo not given),i
COc1ccccc1NC(=O)COC(=O)CCS(=O)(=O)c1ccc(C)c(C)c1,i
CC(C)CNC(=O)c1ccc2c(c1)C1(CCN(C)C1)CN2CC1CCOCC1 (stereo not given),35µM*
COCc1ccc2c(c1)c(OC(C)(C)C(=O)NCC1CC1)nn2Cc1ccccc1,32µM*
COCC(=O)NC[C@H]1O[C@@H](CC(=O)N2CCN(c3ccccc3OC)CC2)[C@H](O)[C@@H]1O,i
CN1c2cc(C(=O)N3CCOCC3)ccc2OCC1CC(=O)NC(CO)CO (stereo not given),i
O=C(Nc1ccccc1)N1C[C@@H]2C[C@H](C1)c1ccc(-c3cccc(C(F)(F)F)c3)c(=O)n1C2,32µM*
COc1ccc(CN2Cc3cc(NC(=O)c4ccc(Cl)cc4)ccc3OC(C)C2=O)c(OC)c1 (stereo not given),25µM*
Cc1cc(C[C@@H]2COC[C@@H]2NC(=O)c2cc(CC(C)C)nc(N)n2)on1,32µM*
CCc1cc(Nc2ccccc2OC)n2ncnc2n1,i
O=C(COC(=O)c1ccccc1OCc1ccccc1)Nc1ccc(F)cc1,i
Cc1ccccc1-n1nnnc1C1(NCc2ccccc2)CCCC1,i
O=C(CSc1nc2cc(Cl)ccc2s1)N1CCC(Cc2ccccc2)CC1,i
CCC1=C(C(=O)OC)C(c2ccccc2Cl)N2C(CC(=O)NCC3CCCO3)=CSC2=N1 (stereo not given),i
Fc1ccc(NC(=S)NCCc2ccccc2F)cc1,i
CN1CCOc2c(C(=O)NCc3cnn(C)c3)cc(-c3ccccc3)cc21,40µM*
CCC(C(=O)c1ccc(OC)cc1)C(=O)c1ccc(OC)cc1,i
CC1(c2ccccc2)N(Cc2ccccc2)C(=O)OC12CCN(C(=O)C1CCOCC1)CC2 (stereo not given),i
CC(C)C(=O)Nc1ccc(C2(C(=O)N3CCCC3)CCCCC2)cc1,i
Cn1cc2c3c(cccc31)CN(C(=O)c1ccccc1Br)CC2,i
N#Cc1ccc(CN2CCC3(CC2)CC(=O)c2ccc(Cl)cc2O3)cc1,i
O=C(NCc1ccc(F)cc1)c1cc(C2CC2)nc2onc(C3CCCNC3)c12 (stereo not given),i
COc1ccc(Cn2c(CCC(=O)Nc3cccc(Cl)c3)nc3cccnc32)cc1,i
